# CatS inh: blocks human cathepsin S protease activity; inhibition, %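 (tested at 5 µM per compound within 10-compound mixtures)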; P25774; recombinant cathepsin S, AMC dipeptide fluorescence, pooled mixtures; hit rate 0.06% among 62,000; in the data active means inhibition above about 32%, passing the limit was not always enough; inconclusive means no clear call, values can overlap the other calls;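 further: 0% = enzyme without compound and 100% = blank without enzyme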
# SKBR3 24h inh: SK-BR-3 proliferation inhibitors; SK-BR-3 viability, CellTiter-Glo ATP luminescence, 24 h; hits give low values; hit rate 0.47% among 41,000; viability, % at 10 µM;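 active means viability at or below the median of all test compounds minus 3 SD, in both replicates if run twice, cut at about 45% in these data; inconclusive means duplicate replicates that disagree with each other; inactive means viability above that cutoff in every replicate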;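 further: 100% = median untreated cell wells and 0% = median positive control drug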
# CatB mix inh: inhibitors of human cathepsin B in compound mixtures | P07858 | inhibition, %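 (ten-compound pools at 5 µM per compound and 50 µM total)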 | Purified cathepsin B, AMC dipeptide fluorescence | AID 488 | hit rate 0.06% among 62,000; in the data active means inhibition above about 22%, passing the limit was not always enough; inconclusive means no clear call, values can overlap the other calls;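 further: 0% = enzyme without compound and 100% = no enzyme blank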
# CatL inh: blocks human cathepsin L protease activity; purified cathepsin L, fluorogenic substrate, fluorescence; inhibition, %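 (tested at 10 µM)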; hit rate 0.17% among 58,000; AID 460; in the data active means inhibition above about 45%;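 further: 0% = enzyme with no compound and 100% = no enzyme blank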
# Her2 expr inh: inhibitors of human Her2 kinase expression; hit rate 0.69% among 65,000; SKBR-3 HER2 protein level, AlphaScreen, 18-24 h; hits give low values; HER2 level % of control, % at 10 µM;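 active means HER2 level under 5% of the carrier-only control; inconclusive means no clear call, values can overlap the other calls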;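 further: 100% = DMSO carrier and 0% = 500 nM PU-H71 HSP90 inhibitor; lower value means stronger loss of Her2 protein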
# Target sequence (P04626 whole entry, looked up): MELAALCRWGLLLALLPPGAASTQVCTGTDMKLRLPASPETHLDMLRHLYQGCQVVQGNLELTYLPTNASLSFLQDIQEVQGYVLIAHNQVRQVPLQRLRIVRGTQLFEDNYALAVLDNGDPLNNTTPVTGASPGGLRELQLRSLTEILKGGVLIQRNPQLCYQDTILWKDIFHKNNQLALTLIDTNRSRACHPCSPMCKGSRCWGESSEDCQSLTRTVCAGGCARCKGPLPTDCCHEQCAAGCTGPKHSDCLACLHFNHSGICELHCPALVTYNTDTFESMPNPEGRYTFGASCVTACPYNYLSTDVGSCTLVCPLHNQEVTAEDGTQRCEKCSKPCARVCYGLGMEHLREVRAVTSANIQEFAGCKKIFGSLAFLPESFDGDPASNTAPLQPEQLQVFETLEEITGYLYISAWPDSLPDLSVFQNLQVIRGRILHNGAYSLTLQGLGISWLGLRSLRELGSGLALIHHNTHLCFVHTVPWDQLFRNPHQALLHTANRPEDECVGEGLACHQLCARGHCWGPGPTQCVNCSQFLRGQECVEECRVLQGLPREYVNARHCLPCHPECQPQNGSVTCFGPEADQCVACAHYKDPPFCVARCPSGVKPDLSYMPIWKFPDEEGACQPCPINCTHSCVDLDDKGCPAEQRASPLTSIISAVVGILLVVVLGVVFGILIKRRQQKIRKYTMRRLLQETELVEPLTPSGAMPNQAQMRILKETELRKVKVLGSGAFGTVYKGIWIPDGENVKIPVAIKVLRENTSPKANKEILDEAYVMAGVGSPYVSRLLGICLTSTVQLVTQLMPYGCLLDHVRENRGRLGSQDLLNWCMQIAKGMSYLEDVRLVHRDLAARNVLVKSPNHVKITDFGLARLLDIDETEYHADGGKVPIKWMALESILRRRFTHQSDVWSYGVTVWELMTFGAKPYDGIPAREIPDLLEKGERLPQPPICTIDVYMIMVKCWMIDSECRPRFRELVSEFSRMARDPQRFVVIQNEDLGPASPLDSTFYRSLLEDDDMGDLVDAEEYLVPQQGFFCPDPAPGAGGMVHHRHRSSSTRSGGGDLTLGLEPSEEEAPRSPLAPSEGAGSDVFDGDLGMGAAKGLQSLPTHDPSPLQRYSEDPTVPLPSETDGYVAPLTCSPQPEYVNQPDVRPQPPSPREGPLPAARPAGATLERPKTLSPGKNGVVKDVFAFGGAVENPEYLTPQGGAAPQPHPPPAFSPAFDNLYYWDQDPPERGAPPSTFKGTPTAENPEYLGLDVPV
# CatB inh: inhibitors of human cathepsin B; AID 453; purified cathepsin B, fluorogenic substrate, fluorescence; P07858; inhibition, %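 (tested at 10 µM)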; hit rate 0.1% among 63,000; in the data active means inhibition above about 21%;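 further: 0% = enzyme with no compound and 100% = no enzyme blank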
# * hit, by the source's call; ? = inconclusive; / = no result shown. Sampled rows, rich in hits. Any-hit rate of the full collection: about 1.1%.
SMILES,CatS inh,SKBR3 24h inh,CatB mix inh,CatL inh,Her2 expr inh,CatB inh
O=C(CSc1nnc(-c2ccco2)c(-c2ccco2)n1)Nc1ccccc1,15,108,?,31,139,57*
Cc1ccc2c(c1)N(CC(=O)OC(CC(C)C)C(=O)NC1CCCC1)C(=O)CO2 (stereo not drawn),1,84,5,-5,-24*,-4
COc1cc(NC(=O)c2ccco2)c(OC)cc1NC(=O)CSc1nnc(-c2cccs2)n1C,0,42*,2,-2,60,-5
CN1CCN(c2nc(-c3cccnc3)nc3ccccc23)CC1,/,/,/,/,113,/
COc1ccc(N(CC(=O)NCC2CCCO2)S(=O)(=O)c2c(C)noc2C)cc1 (stereo not drawn),2,86,0,3,84,32*
O=S(=O)(c1ccc(F)cc1)N(CCO)CC(O)Cn1c2ccccc2c2ccccc21 (stereo not drawn),13,?,6,/,-13*,3
N#CCSc1nc2cc(C(=O)N3CCC(C(N)=O)CC3)ccc2c2nc3ccccc3n12,0,/,7,1,-1.2*,-4
CC(C)CCNC(=O)[C@H](CC(C)C)NC(=O)[C@H]1O[C@@H]1C(=O)O,/,102,100*,99*,99,/
Oc1c(CN2CCCCC2)cc(Br)c2cccnc12,-3,39*,-3,1,31,-3
COC(=O)/C(=C1/Oc2cc(C)oc(=O)c2S1)C(F)(F)F,-5,38*,0,-3,-15*,-2
[O-][N+]1=c2ccc(Nc3ccccc3)cc2=NC12CCCCC2,2,46,-3,3,-17*,2
CCOC(=O)c1sc2ncnc(N3CCN(C(=O)OCC)CC3)c2c1C,15,42*,2,12,140,5
Cc1c(C(=O)NCCN2CCOCC2)oc2ccc(S(=O)(=O)N3CCCCCC3)cc12,-1,70,0,4,-22*,-1
CCOc1cc(C(=O)N2CCOCC2)ccc1OCc1ccccc1,-1,89,1,3,111,0
COc1cc(/C=C(/C#N)c2ccc(F)cc2)ccc1OCc1ccc(C(=O)O)o1,0,119,-2,6,84,0
CCOC(=O)c1c(C)oc2c1c(C(c1ccncc1)N1CCOCC1)c(O)c1ccccc12 (stereo not drawn),10,/,2,6,-12*,1
CCCn1c(SCC(=O)NCc2ccco2)nc2c1c(=O)n(C)c(=O)n2C,-3,86,5,4,77,-6
COc1ccc(OCC(=O)NCc2cccnc2)cc1,-1,75,2,26,-14*,-4
OCCN1CCN(C(c2cccs2)c2ccc3cccnc3c2O)CC1 (stereo not drawn),-4,91,3,-8,48,2
O=C(O)c1ccccc1C(=O)NCc1ccc(F)cc1,2,/,-1,12,122,21*
CCN(CCCNC(=O)c1ccc(N2CCCC2=O)cc1)c1cccc(C)c1,-2,78,5,1,74,3
Cn1c(=O)c2c(-c3ccccc3)n(-n3cnnc3)cc2n(C)c1=O,-6,/,50*,25,53,59*
CCN(CC)c1cccc(OC2=NS(=O)(=O)c3ccccc32)c1,-4,84,7,-1,16,3
CC(=O)Nc1ccc(S(=O)(=O)N2CCSC2C(=O)O)cc1 (stereo not drawn),4,/,3,-2,107,-3
C=CCn1c(=O)c2ccccc2n2c(SCC(=O)c3ccccc3)nnc12,-1,68,6,10,81,6
SMILES,CatS inh,SKBR3 24h inh,CatB mix inh,CatL inh,Her2 expr inh,CatB inh
C=CCOC(=O)C1=C(C)Nc2nnnn2C1c1cc(OC)ccc1OC (stereo not drawn),2,111,3,3,-18*,2
CC(C)CC(OC(=O)c1ccco1)C(=O)NC1CCCCC1 (stereo not drawn),-9,84,1,/,93,3
CCOC(=O)C1=C(C)NC(C)=C(C(=O)OC)C1c1cccc(Cl)c1Cl (stereo not drawn),-2,105,-8,3,94,34*
COc1ccc(N(CC(=O)NCc2cccc(OC)c2)S(=O)(=O)c2c(C)noc2C)cc1,3,86,-1,5,84,4
O=c1cc(CSc2ccccn2)[nH]c(=O)[nH]1,41*,116,6,12,84,2
CS(=O)(=O)c1nc(-c2cccs2)cc(C(F)(F)F)n1,-5,22*,0,-1,-24*,1
Cc1ccc(-c2ccc(CCC(=O)O)n2Cc2ccco2)cc1,-6,/,3,-10,103,3

# Screening results: PubChem BioAssay, several laboratories
